Measured values published in PubChem BioAssay AID720517 (National Center for Advancing Translational Sciences (NCATS), 2013).
Results filed as inconclusive are left out. The source made the active and inactive calls. Calls come from the whole dose curve; as a rule, active = well fitted activation curve with a large enough effect; inconclusive = small, poorly fitted or top-dose-only effect; inactive = flat fitted curve, though single readings scatter.

Assay: qHTS for Inhibitors of Cell Surface uPA Generation: FP59 Counterscreen for Cherry-picked Compounds; note: 0% is about no effect
Details: FP59 anthrax toxin cytotoxicity counterscreen, cells; series mostly up to 115 µM; activity (protection from FP59): at the top concentration
With `CCOC(=O)C1=CC[C@@H](c2cc3ccc(OC)cc3n2C)N(S(=O)(=O)c2ccc(C)cc2)[C@H]1C(=O)OCC` the “activity (protection from FP59)” value was -1.37% (inactive). With `Cc1cc(C)cc(NC(=O)C(OC(=O)c2ccc(O)cc2)c2ccccc2)c1` (configuration not stated) the “activity (protection from FP59)” value was 5.79% (inactive). For `CC(=O)Nc1ccc(OS(=O)(=O)c2c(C)cc(C)cc2C)cc1`, the “activity (protection from FP59)” value was -1.2% (inactive). For `Cc1cc(C)c(S(=O)(=O)N2CCCOC2CNC(=O)C(=O)NCc2cccs2)c(C)c1` (configuration not stated), the “activity (protection from FP59)” value was -1.06% (inactive). For `CCCCCOC(=O)C1=C(C)NC(=O)NC1c1ccccc1` (configuration not stated), the “activity (protection from FP59)” value was -0.939% (inactive). For `O=C(Cc1ccc(Cl)cc1)c1c[nH]c(C(=O)NCCCn2ccnc2)c1`, the “activity (protection from FP59)” value was -1.08% (inactive). With `Cn1c(=O)n(CC(=O)O)c(=O)c2c1nc1n2CCCN1CCc1ccccc1` the “activity (protection from FP59)” value was -1.33% (inactive). In the case of `CN(C)c1ccc(S(=O)(=O)N2CCC(Cc3ccccc3)CC2)cn1`, the “activity (protection from FP59)” value is reported as 0.212% (inactive). For `CCC(C(=O)NCc1ccc(C)cc1)c1ccccc1` (configuration not stated), the “activity (protection from FP59)” value was -1.46% (inactive). For `COCCn1c(SCC(=O)Nc2ccc(F)cc2)nc2ccccc2c1=O`, the “activity (protection from FP59)” value was -1.36% (inactive). For `CCC(=O)Nc1nc(-c2cc([N+](=O)[O-])cs2)cs1`, the “activity (protection from FP59)” value was -1.47% (inactive). With `Cc1cc(/C=N/NC(=O)c2ccccc2F)c(C)n1-c1ccccc1` the “activity (protection from FP59)” value was -0.245% (inactive). In the case of `COc1cc(/C=N/NC(=O)c2ccncc2)ccc1O`, the “activity (protection from FP59)” value is reported as -1.39% (inactive). In the case of `COc1ccc(NC(=O)CC(C)CC(=O)NCc2ccccc2)c(OC)c1` (configuration not stated), the “activity (protection from FP59)” value is reported as -1.24% (inactive). In the case of `O=C(C[C@@H]1C/C=C\C[C@H](Cc2ccc(F)cc2)C(=O)OC[C@H]2CCCN2C1=O)N[C@H](CO)Cc1ccccc1`, the “activity (protection from FP59)” value is reported as -1.53% (inactive). With `COc1ccc(/C=N/NC(=O)COc2ccc3ccccc3c2)c(C(=O)O)c1OC` the “activity (protection from FP59)” value was -1.42% (inactive). For `CC(C)C(=O)Nc1nnc(SCc2cccc(F)c2)s1`, the “activity (protection from FP59)” value was -1.27% (inactive).
